High-throughput results from PubChem BioAssay.
TNFa cytotox = cytotoxicity in TNFa-stimulated HUVEC, primary screen, cytotoxicity control for VCAM1 expression modulator project, imaging, Hoechst nuclei count | actives 0.17% (n = 93,000) | cell count reduction, % at 2 µM | HUVEC TNFalpha-stimulated, Hoechst cell count | AID 848, 2007;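 active means cell count reduction exceeding the screen mean by over 5 SD, scaled to untreated wells per plate, cut at about 78% in these data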;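 further: cells counted after 24 h of TNF alpha exposure following the 1 h pretreatment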
NFkB transloc pot = enhancers of NFkB p65 translocation in HUVEC – imaging, IL-1B stimulus, high-content imaging, primary screen | HUVEC IL-1B NFkB p65 nuclear translocation imaging | activation, % at 2 µM | actives 0.3% (n = 94,000) | AID 819, 2007;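 active means activation above 40%, about the mean plus 3 SD, also judged a hit on visual image review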;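 further: percent activation is computed from the nuclear over cytoplasmic p65 intensity ratio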
E-sel TNF inh = E-selectin induction blockers in HUVEC – imaging, immunofluorescence, high content, primary screen. HUVEC TNFa-induced E-selectin immunofluorescence. actives 0.71% (n = 120,000). inhibition, % at 2 µM;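 active means inhibition above the batch mean plus 3 SD, and confirmed as a hit on visual image review, cut at about 43% in these data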;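 further: 0% = TNF-stimulated DMSO wells and 100% = unstimulated control wells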
NFkB transloc inh = inhibitors of IL-1B driven NFkB p65 nuclear import, primary screen, imaging, HUVEC, IL-1B stimulus, high-content imaging | actives 0.43% (n = 94,000) | inhibition, % at 2 µM | HUVEC IL-1B NFkB p65 nuclear translocation imaging;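 active means inhibition above about 30% together with a positive call from visual inspection of the well image, limit read from the data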;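 further: nuclear over cytoplasmic p65 intensity ratio measured by imaging; 0% = IL-1B stimulated DMSO wells and 100% = unstimulated DMSO wells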
IL1B cytotox = cytotoxicity in IL-1B stimulated HUVEC, primary screen, cytotoxicity control for IL-1B NFkB translocation project, imaging, Hoechst nuclear count, IL-1B stimulus; cell count reduction, % at 2 µM; actives 0.41% (n = 94,000); HUVEC cell count loss; AID 845, 2007;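 active means cell count reduction more than 3 SD above the screen-wide mean, cut at about 70% in these data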;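 further: normalized per plate to untreated control cells as the no-loss baseline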
VCAM1 TNFa inh = inhibitors of TNFa-induced VCAM1 expression, primary screen, imaging, HUVEC, TNFa stimulus, immunofluorescence; HUVEC TNFa-induced VCAM-1 immunofluorescence, high-content imaging; inhibition, % at 2 µM; actives 0.48% (n = 95,000);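 active means inhibition above the batch mean plus 3 SD, with images confirmed as a hit by eye, cut at about 37% in these data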;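 further: 0% = TNF-stimulated DMSO wells and 100% = unstimulated control wells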
* hit, by the source's call; ? = inconclusive; · = no result given. The list is not random: actives were taken first. Their share in the collection is about 1.8%.

SMILES | TNFa cytotox | NFkB transloc pot | E-sel TNF inh | NFkB transloc inh | IL1B cytotox | VCAM1 TNFa inh
Cc1ccc(O)c(C(=O)c2coc(=N)c(C(=O)NC(C)C)c2)c1 | 0 | -18 | -8 | 18 | -14 | 5
CCC(=O)N1CCN(c2nc3ccccc3s2)CC1 | -4 | -37 | 1 | 37* | 19 | -17
CCOC(=O)N1CCc2c(sc3c2c(=O)n(Cc2ccccc2)c(=O)n3Cc2cccc(C)c2)C1 | · | · | 88* | · | · | ·
CN(C)c1ccc(C(=O)c2ccc(O)cc2O)cc1 | -4 | 16 | -6 | -16 | -8 | 22
CCN(CC)C(=O)N1c2ccccc2C=Cc2ccccc21 | -15 | 8 | 44 | -8 | -4 | 0
CC(C)c1ccccc1NC(=O)COC(=O)C1(C)CC1(Cl)Cl (centres undefined) | · | · | -4 | · | · | ·
CCOC(=O)c1ccc(Nc2nc(C(=O)OCC)nc3ccccc23)cc1 | -41 | -3 | 5 | 3 | 84* | 21
Cc1cccc(-c2nnc(SCc3ccc(C#N)cc3)n2Cc2ccco2)c1 | 24 | 7 | 6 | -7 | 20 | 11
CC(Oc1ccccc1)C(=O)NCc1cccnc1 (centres undefined) | -22 | 7 | 6 | -7 | -10 | -1
CCCc1cc2c(c(NC(C)=O)n1)c(=O)oc1ccccc12 | · | -19 | 9 | 19 | 78* | ·
Cc1ccc(CCNC(=O)C2CCCN(S(=O)(=O)c3c(C)noc3/C=C/N(C)C)C2)cc1 (centres undefined) | -20 | -9 | 55* | 9 | -18 | 0
CCOC(=O)c1c(NC(=O)C2CCCN(S(=O)(=O)c3ccccc3)C2)sc2c1CCCC2 (centres undefined) | · | · | 0 | · | · | ·
CC(C)CNC(=O)c1ccc(NC(=O)c2cccs2)cc1 | · | · | -16 | · | · | ·
COc1ccccc1NC(=O)CSc1nnc2ccc(-c3cccnc3)nn12 | · | · | 82* | · | · | ·
O=C(CC(=O)c1cc(Cl)ccc1O)c1ccccc1 | 0 | 11 | -12 | -11 | 89* | 11
CCOc1ccc2[nH]c(C)c(CN3CCCCC3)c(=O)c2c1 | 9 | 18 | · | -18 | -5 | 11
Cc1ccccc1Cn1nc(C)c(NC(=O)c2cc(-c3cccs3)on2)c1C | 80* | -3 | · | 3 | 3 | 91*
COCCn1c(C(C)C)nc2oc3ccccc3c(=O)c2c1=O | -23 | 23 | · | -23 | 0 | 2
Cc1cccc(C(=O)CC(=O)c2cc(Cl)ccc2O)c1 | -8 | -11 | 5 | 10 | 6 | 16
CS(=O)(=O)NCC(c1ccco1)N1CCN(c2ccc(F)cc2)CC1 (centres undefined) | · | · | 52 | · | · | ·
CCCCCOC(=O)Cn1c(SCC(=O)Nc2ccccc2)nc2c1c(=O)[nH]c(=O)n2C | -16 | 18 | 74* | -18 | -21 | -1
COc1ccc(CCN2CC(C(=O)NCCc3ccccc3)CC2=O)cc1OC (centres undefined) | · | · | -11 | · | · | ·
CCc1ccccc1OCC(=O)OCC(=O)c1c(N)n(C)c(=O)n(C)c1=O | · | · | -10 | · | · | ·
C=C(C)c1cccc(C(C)(C)NC(=O)N2CCCCC2CC)c1 (centres undefined) | 2 | 14 | 57* | -14 | -28 | -28
COc1ccc(/C(O)=C2/C(=O)C(=O)N(Cc3cccnc3)C2c2ccncc2)cc1F (centres undefined) | 37 | 9 | 70* | -9 | -59 | 4
SMILES | TNFa cytotox | NFkB transloc pot | E-sel TNF inh | NFkB transloc inh | IL1B cytotox | VCAM1 TNFa inh
CCOC(=O)c1ccc(NC(=O)CC2C(=O)N(c3cccc(OC)c3)C(=O)N2CCOC)cc1 (centres undefined) | -13 | 0 | -2 | 0 | -1 | -5
COC(=O)c1cccc(NC(=O)CSc2nnc(C)n2Cc2ccccc2)c1 | · | · | 4 | · | · | ·
Oc1ccc(Nc2nc(-c3ccc4ccccc4c3)cs2)cc1 | -8 | -22 | 14 | 22 | 2 | 75*
Cc1cc(C)n(-c2nc3c(c(=O)n(C)c(=O)n3C)n2CC(O)COc2ccccc2C)n1 (centres undefined) | 10 | 10 | 14 | -10 | -3 | 1
NC(=O)c1ccc(-c2ccc(Br)cc2)o1 | -10 | 3 | 43* | -3 | 22 | -8
COc1cc(S(=O)(=O)Nc2cccc(C(=O)O)c2)c(OC)cc1Cl | -9 | -49 | · | 49* | 88* | 5
O=C1CC(N2CCOCC2)C(=O)N1Cc1ccc(N2CCCC2=O)cc1 (centres undefined) | -15 | ? | -12 | -42 | 16 | -3
Cc1cc(C)cc(N(C(=O)c2sc(C)nc2C)C(C(=O)NCc2ccco2)c2ccccc2)c1 (centres undefined) | 13 | 3 | 22 | -3 | -8 | 6
NC(=O)C1(N2CCCCC2)CCN(C(=O)c2cccs2)CC1 | -32 | 40* | 6 | -40 | 8 | 23
O=C(Nc1ccccc1C(=O)NC(Cc1c[nH]c2ccccc12)C(=O)O)c1ccco1 (centres undefined) | 3 | 13 | 0 | -13 | -6 | 12
Cc1nc2ccc(NC(=O)c3cc(S(=O)(=O)N4CCOCC4)ccc3C)cc2s1 | -28 | 8 | 92* | -8 | 7 | 3
COc1ccc(-n2c(C)cc(C(=O)COc3ccc(C)nc3[N+](=O)[O-])c2C)cc1 | · | · | 62* | · | · | ·
COc1ccccc1OCc1nc(Cc2ccc(Cl)cc2)no1 | 7 | 42* | 12 | -42 | 3 | 0
Cc1ccc(S(=O)(=O)n2nc(-c3ccco3)nc2N)cc1 | · | · | -3 | · | · | ·
O=C(COc1ncnc2cc([N+](=O)[O-])ccc12)NCc1ccc2c(c1)OCO2 | -5 | -6 | -21 | 6 | -19 | -17
O=C(CSc1n[nH]c(=O)[nH]c1=O)N/N=C/c1ccccc1 | · | · | 7 | · | · | ·
CN(c1ccccc1)S(=O)(=O)c1ccc(NC(=S)Nc2ccccc2)cc1 | -17 | -4 | 87* | 4 | 9 | -15
CC1=C(C#N)C(Nc2cccc(C)n2)(C(F)(F)F)C(=O)N1 (centres undefined) | 82* | 16 | · | -16 | -16 | 91*
S=c1[nH]nc(-c2cc(-c3ccco3)[nH]n2)n1-c1ccccc1 | -1 | -35 | -17 | 35* | -4 | 0
CCc1cc2cc(C)cc(C)c2nc1SCC(=O)N1CCCC1 | -12 | 33 | 6 | -33 | 95* | -5
O=C(O)c1ccc2c(c1)C(=O)N(N1C(=O)c3ccccc3C1=O)C2=O | · | · | -7 | · | · | ·
Cc1nc2ccccc2c(=O)n1/N=C/c1ccc(O)cc1 | -7 | -4 | 66* | 4 | 15 | 4
CC1(C)CC(=O)C(C=NCC2CCNCC2)=C(O)C1 | -6 | 22 | 3 | -22 | -7 | 17
Cc1cc(C)cc(NC(=O)CC2NCCNC2=O)c1 (centres undefined) | -29 | 15 | · | -15 | -4 | 86*
CCOC(=O)Cc1csc(NC(=S)NC(=O)c2ccccc2C)n1 | 2 | -50 | -24 | 50* | -31 | 4
COc1cc(NC(=O)CN2C(=O)NC(C)(CC(C)C)C2=O)cc(OC)c1 (centres undefined) | -41 | 16 | 3 | -16 | -64 | 93*
CC1CN(C(=O)c2scc3c2OCCO3)CC(C)O1 (centres undefined) | 18 | -80 | -36 | 80* | 93* | 12
Cc1sc2ncn(CCC(=O)O)c(=O)c2c1C | -38 | 3 | 1 | -3 | -19 | 7
C=CCOc1ccc(/C(O)=C2\C(=O)C(=O)N(CCOC)C2c2cccnc2)cc1 (centres undefined) | -27 | 14 | -18 | -14 | -11 | 37
